Test results taken from PubChem BioAssay (EPA / NIEHS).
Inconclusive results are not listed. Activity calls are given as the source filed them. Rule for the calls: active = hit-call score of the fitted dose curve at least 0.9, where 1 is the maximum; inconclusive = response in the unintended direction; inactive = score below 0.9.

Test: ACEA_AR_agonist_AUC_viability: ACEA Biosciences xCELLigence Real-Time Cell Analysis on Androgen Receptor Agonism for Viability (AID 2283775);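 for AC50: viability read 80 hours after compound addition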
Outline: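 Read-out is area under the impedance curve at 80 h post-dose in 22Rv1 cells, with DMSO as baseline and signal loss taken as reduced viability. Compounds ran in duplicate from 100 uM final.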

Structure (SMILES) | outcome | AC50
OCCO | inactive | 
CCCCCCCCCCCCO | inactive | 
Cc1cc(F)ccc1-c1cc(N2CC[C@@H](O)[C@H]2CO)ncc1N(C)C(=O)C(C)(C)c1cc(C(F)(F)F)cc(C(F)(F)F)c1 |  | 8.51 µM (active)
CCO[Si](CCCNC(N)=O)(OCC)OCC | inactive | 
Cc1ccc2oc(CN(Cc3ccccc3)C(=O)Nc3c(F)cc(F)cc3F)c(-c3ccc(Cl)cc3)c2c1 |  | 9.77 µM (active)
O=c1[nH]sc2ccccc12 |  | 14.1 µM (active)
O=C1c2ccccc2C(=O)N1CCc1noc(-c2ccc(CN3CCCCCC3)s2)n1 |  | 13.2 µM (active)
CCCCCCCCOc1ccc(C(=O)c2ccccc2)c(O)c1 |  | 68.2 µM (active)
CC(C)(O)c1ccc(CNC(=O)c2cccnc2Oc2ccc3nonc3c2)cc1 | inactive | 
O=C(O)c1ccccc1-n1cc(C(=O)O)c(=O)c2cc(Nc3c(F)cc(F)cc3Cl)c(Cl)cc21 | inactive | 
